Test results published in PubChem BioAssay (NCATS).
Inconclusive results are not listed. A number with no mark means an inactive call. Calls of active or inactive are those of the source. Calls follow the shape of the dose curve; as a rule, active = well fitted inhibition curve with a large enough effect; inconclusive = small, poorly fitted or top-dose-only effect; inactive = flat fitted curve, though single readings scatter.

What follows are molecules tested on MCC-26 (assay: qHTS assay to identify novel small-molecules to repurpose for Merkel cell carcinoma treatment (AID 1296009; also: nearly all actives have a fitted effect of over 60% in size)). Settings: MCC and control cell lines, CellTiter-Glo viability, 72 h; series mostly up to 46 µM; activity change, negative = cytotoxicity: at the top concentration.
From the text: MCC is a rare and aggressive neuroendocrine skin cancer with limited treatment options. Approximately 80% of MCCs have the Merkel cell polyomavirus (MCPyV) DNA integrated into the host genome (virus-positive: VP-MCC) and viral oncogenes drive oncogenesis. The remaining MCCs are virus-negative (VN-MCC) and are caused by UV mutagenesis. To identify novel treatments for VP-MCC and/or VN-MCC we screened three VP-MCC cell lines (WAGA, MKL-1, MKL-2), three VN-MCC cell lines (MCC-13, MCC-26, UISO), and four immortalized, non-transformed control cell lines (HaCaT, HEK293T, CRL7250, NIH-3T3) against ~2,400 compounds in the NCGC Pharmaceutical Collection (NPC) and ~1,900 compounds in the Mechanism Interrogation PlatE (MiPE). Using cell viability as a readout (CellTiter-Glo assay) we found both overlapping and distinct drugs that can be repurposed for the treatment of VP-MCC and VN-MCC.
A high-throughput screen was conducted in 1536-well white flat bottom plates (Corning) on a Kalypsys robotic system. Cell lines WAGA, MKL-1, MKL-2, MCC-13, MCC-26, UISO, HaCaT, HEK293T, CRL7250, and NIH-3T3 were screened against 2 small molecule annotated drug libraries NPC and MIPE in dose response (8 and 11 pt. respectively) measuring cell viability after 72 hours of incubation. […] A 1,536 pintool (Kalypsys) was used to transfer 23 nL of compound in DMSO to the 1,536-well assay plates. After 72 hr incubation at 37 degree celsius, 2.5 uL of CellTiter-Glo (Promega) was dispensed into each well using a BiorapTR. Plates were incubated at room temperature for 10 min, transferred to a ViewLux (PerkinElmer) and the luminescence was recorded using an exposure time of 2 seconds. Relative luminescence units (RLUs) were normalized to in-plate controls (no cells as a positive (cytotoxicity) control, DMSO as negative control) and the normalized data was processed using NCATS in-house software.
% is scaled to controls: 0 for no effect and ±100 for the full control effect; potency is read from the fitted curve at half-maximal effect.

First: CCCCC(CC)CN1CN(CC(CC)CCCC)CC(C)(N)C1 (stereo not given)
Second: CCCCC(CC)COC(=O)/C=C/c1ccc(OC)cc1 (stereo not given)
The “activity change, negative = cytotoxicity” value of the first is lower: -12% for the first, 7.42% for the second.

Compared with `COc1cc(NS(=O)(=O)c2ccc(N)cc2)ncn1`, `COc1cc(O)c(C(=O)c2ccccc2)cc1S(=O)(=O)O` is lower in “activity change, negative = cytotoxicity” value: 3.8% for the first, -0.033% for the second.

Going from `O=C(O)C1(C(=O)O)CCC1.[NH2-].[NH2-].[Pt+2]` to `CN(C)CCOC(=O)C(c1ccccc1)C1(O)CCCC1` (stereo not given), the “activity change, negative = cytotoxicity” value falls from 3.38% to -0.175%.

Going from `O=C(NC1CCN(CCc2c[nH]c3ccccc23)CC1)c1ccccc1` to `O=C(NCCc1c[nH]c2ccccc12)c1cccnc1`, the “activity change, negative = cytotoxicity” value rises from -10.5% to 3.52%.

Compared with `Cc1c[nH]c2ccccc12`, `c1ccc(CC2=NCCN2)cc1` is lower in “activity change, negative = cytotoxicity” value: 10.4% for the first, -0.435% for the second.

First: CC(=O)NO
Second: CC(=O)Nc1ncc([N+](=O)[O-])s1
The “activity change, negative = cytotoxicity” value of the first is lower: -1.98% for the first, 10.9% for the second.

Going from `Cc1cccc(C)c1NC(=O)c1ccccc1C(=O)O` to `Cc1c(-c2ccccc2)oc2c(C(=O)OCCN3CCCCC3)cccc2c1=O`, the “activity change, negative = cytotoxicity” value falls from 9.61% to -7.89%.

Going from `CN1CCN(c2cc3c(cc2F)c(=O)c(C(=O)O)cn3-c2ccc(F)cc2)CC1` to `CC1CCc2c(N3CCC(O)CC3)c(F)cc3c(=O)c(C(=O)O)cn1c23` (stereo not given), the “activity change, negative = cytotoxicity” value rises from -13.5% to 0.0228%.

First: CC1(C)OC[C@@H]2O[C@@]3(C(=O)O)OC(C)(C)O[C@H]3[C@@H]2O1
Second: C#C[C@]1(OC(C)=O)CC[C@H]2[C@@H]3CCC4=C/C(=N/O)CC[C@@H]4[C@H]3CC[C@@]21CC
The “activity change, negative = cytotoxicity” value of the first is higher: 8.07% for the first, -14.8% for the second.

Compared with `Cc1nc(-c2ccc(Cl)cc2)oc1COC(C)(C)C(=O)O`, `Cc1cc2c(OCC(CNC(C)(C)C)OC(=O)c3ccccc3)cccc2[nH]1` (stereo not given) is higher in “activity change, negative = cytotoxicity” value: 1.76% for the first, 1.99% for the second.

Going from `C#C[C@]1(O)CC[C@H]2[C@@H]3[C@H](C)CC4=C(CCC(=O)C4)[C@H]3CC[C@@]21C` to `C=C1c2cccc(O)c2C(O)=C2C(=O)[C@]3(O)C(O)=C(C(N)=O)C(=O)[C@@H](N(C)C)[C@@H]3[C@@H](O)[C@H]12`, the “activity change, negative = cytotoxicity” value rises from -2.7% to -2.1%.

Going from `CN1CCN(CCC(=O)N2c3ccccc3Sc3ccc(C(F)(F)F)cc32)CC1` to `CCc1nn(CCCN2CCN(c3cccc(Cl)c3)CC2)c(=O)n1CCOc1ccccc1`, the “activity change, negative = cytotoxicity” value rises from -6.32% to -4.01%.

Going from `Nc1nc(N)c(-c2ccccc2)s1` to `N#C/C(=C1\SCC(c2ccccc2Cl)S1)n1ccnc1` (stereo not given), the “activity change, negative = cytotoxicity” value falls from 8.4% to 0.136%.

First: CC(C)Cn1cnc2c1c(=O)n(C)c(=O)n2C
Second: CC(C)Cc1ccc(CC(=O)O)cc1
The “activity change, negative = cytotoxicity” value of the first is lower: 0.383% for the first, 2.68% for the second.

First: CCc1cc(Cl)c(OC)c(C(=O)NC[C@@H]2CCCN2CC)c1O
Second: COc1ccccc1N1CCN(CCCCNC(=O)c2ccc(-c3ccc(C(C)=O)cc3)cc2)CC1
The “activity change, negative = cytotoxicity” value of the first is higher: -1.11% for the first, -18.2% for the second.

First: CCC1Nc2cc(Cl)c(S(N)(=O)=O)cc2S(=O)(=O)N1 (stereo not given)
Second: NS(=O)(=O)c1cc(C(=O)O)cc(N2CCCC2)c1Oc1ccccc1
The “activity change, negative = cytotoxicity” value of the first is higher: -1.81% for the first, -3.15% for the second.

Going from `CCCN(CCC)S(=O)(=O)c1ccc(C(=O)O)cc1` to `CCN1CCCC(OC(=O)C(c2ccccc2)c2ccccc2)C1` (stereo not given), the “activity change, negative = cytotoxicity” value falls from 7.51% to -0.594%.

First: Oc1c(Cl)cc(Cl)c(Cl)c1Cc1c(O)c(Cl)cc(Cl)c1Cl
Second: O=S(c1cc(Cl)cc(Cl)c1O)c1cc(Cl)cc(Cl)c1O
The “activity change, negative = cytotoxicity” value of the first is lower: -18.8% for the first, 10.1% for the second.

Compared with `CC(C)=CCOc1ccc(/C=C/C(=O)c2ccc(OCC=C(C)C)cc2OCC(=O)O)cc1`, `COP(=O)(OC)OC(c1ccc(Cl)cc1)P(=O)(OC)OC` (stereo not given) is lower in “activity change, negative = cytotoxicity” value: -1.81% for the first, -14.1% for the second.

In the case of `C[C@@]12C(=O)OC(=O)[C@]1(C)C1CCC2O1`, the Potency is reported as 4.22 µM (active).

In the case of `N=C(N)N1CCc2ccccc2C1`, the activity change, negative = cytotoxicity is reported as -4.65% [at 4.84 µM].
